Measured values taken from publication PMC7862700, “An all-to-all approach to the identification of sequence-specific readers for epigenetic DNA modifications on cytosine”.

Assays:
Test in all cases: DAPPL (digital affinity profiling via proximity ligation, sequencing); 10 mM Tris-HCl pH 7.5, 50 mM NaCl, 1 mM DTT, 4% glycerol, room temperature, 30 min; GST-TFs on glutathione beads, 16-mer random dsDNA library, 0.1% formaldehyde crosslink after washing; high values mean tight binding
[1] = target: T1, FLI1 (Homo sapiens, UniProt Q01543 1-452); conditions: protein: recombinant; tags: N-terminal GST; dsDNA, one strand shown
T1 sequence: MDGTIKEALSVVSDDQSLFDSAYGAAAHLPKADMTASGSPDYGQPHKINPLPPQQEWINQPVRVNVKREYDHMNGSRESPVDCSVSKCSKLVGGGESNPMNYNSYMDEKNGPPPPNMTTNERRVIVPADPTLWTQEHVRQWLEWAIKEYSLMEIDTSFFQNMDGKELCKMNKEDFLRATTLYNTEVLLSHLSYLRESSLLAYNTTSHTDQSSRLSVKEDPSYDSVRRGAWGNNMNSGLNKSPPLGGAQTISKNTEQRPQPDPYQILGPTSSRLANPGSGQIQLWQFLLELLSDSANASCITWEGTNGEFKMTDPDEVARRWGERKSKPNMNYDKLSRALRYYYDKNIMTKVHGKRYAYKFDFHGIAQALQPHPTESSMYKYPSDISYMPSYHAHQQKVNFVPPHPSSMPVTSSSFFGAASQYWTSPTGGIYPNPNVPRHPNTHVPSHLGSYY
How it was run: (§1)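 Beads coated with glutathione captured GST-fused human transcription factors that had been expressed in yeast, and the factors were then given DNA barcodes and pooled with a tag-only sample. The pools were incubated with 200 nmole of a random double-stranded 16-mer DNA library in Tris/NaCl/DTT/glycerol buffer for 30 min at room temperature, washed, crosslinked with 0.1% formaldehyde and proximity-ligated with BsaI/T4 ligase at 37 °C for 1 h. PCR amplification and Illumina NextSeq500 sequencing came last. Binding signal is each hexamer's read frequency for a factor divided by its frequency for the tag-only sample.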

[2] = target: T2, ELK1 (Homo sapiens, UniProt P19419 1-428); conditions: protein: recombinant; tags: N-terminal GST; dsDNA, one strand shown
T2 sequence: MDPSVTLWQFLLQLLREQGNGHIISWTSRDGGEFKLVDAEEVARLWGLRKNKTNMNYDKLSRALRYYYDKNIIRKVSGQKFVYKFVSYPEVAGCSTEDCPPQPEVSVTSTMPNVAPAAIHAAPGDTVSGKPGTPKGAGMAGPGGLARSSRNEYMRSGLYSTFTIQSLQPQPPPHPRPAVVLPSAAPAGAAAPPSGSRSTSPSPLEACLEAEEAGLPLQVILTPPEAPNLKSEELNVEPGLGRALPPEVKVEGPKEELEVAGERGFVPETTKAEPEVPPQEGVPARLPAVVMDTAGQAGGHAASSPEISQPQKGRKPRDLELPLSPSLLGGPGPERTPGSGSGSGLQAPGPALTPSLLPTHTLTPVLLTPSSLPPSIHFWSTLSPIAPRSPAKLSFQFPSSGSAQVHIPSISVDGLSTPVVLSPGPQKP
How it was run: as §1

[3] = target: T3, GABPA (Homo sapiens, UniProt Q06546 1-454); conditions: protein: recombinant; tags: N-terminal GST; dsDNA, one strand shown
T3 sequence: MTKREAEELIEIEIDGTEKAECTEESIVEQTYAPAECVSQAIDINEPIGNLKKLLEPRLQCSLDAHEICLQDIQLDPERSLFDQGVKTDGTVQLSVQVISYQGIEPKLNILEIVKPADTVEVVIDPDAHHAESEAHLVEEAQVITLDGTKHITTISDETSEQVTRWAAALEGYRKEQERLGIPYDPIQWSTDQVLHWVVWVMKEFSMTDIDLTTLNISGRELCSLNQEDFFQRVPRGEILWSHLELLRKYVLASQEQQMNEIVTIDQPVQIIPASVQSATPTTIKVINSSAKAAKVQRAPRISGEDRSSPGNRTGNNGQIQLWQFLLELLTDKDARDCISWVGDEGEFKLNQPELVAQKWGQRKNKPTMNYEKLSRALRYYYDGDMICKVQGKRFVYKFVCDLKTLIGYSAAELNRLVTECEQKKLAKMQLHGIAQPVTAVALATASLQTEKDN
How it was run: as §1

[4] = target: T4, ERG (Homo sapiens, UniProt P11308 1-479); conditions: protein: recombinant; tags: N-terminal GST; dsDNA, one strand shown
T4 sequence: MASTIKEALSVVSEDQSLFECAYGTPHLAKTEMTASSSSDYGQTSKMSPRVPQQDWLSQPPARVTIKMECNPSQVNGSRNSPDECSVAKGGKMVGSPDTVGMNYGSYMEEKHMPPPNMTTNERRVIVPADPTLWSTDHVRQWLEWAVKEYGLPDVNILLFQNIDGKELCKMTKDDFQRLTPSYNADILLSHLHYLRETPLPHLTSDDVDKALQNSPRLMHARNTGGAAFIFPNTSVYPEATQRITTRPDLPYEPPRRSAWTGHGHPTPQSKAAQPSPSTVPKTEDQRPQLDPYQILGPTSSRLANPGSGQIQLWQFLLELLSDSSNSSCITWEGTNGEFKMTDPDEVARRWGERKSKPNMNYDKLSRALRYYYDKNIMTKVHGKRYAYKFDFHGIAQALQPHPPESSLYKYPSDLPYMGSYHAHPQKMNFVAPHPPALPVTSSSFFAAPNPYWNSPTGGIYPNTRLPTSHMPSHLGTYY
How it was run: as §1

[5] = target: ELF1 (Homo sapiens, UniProt P32519 1-619); conditions: protein: recombinant; tags: N-terminal GST; dsDNA, one strand shown
Sequence of ELF1 (P32519 whole entry): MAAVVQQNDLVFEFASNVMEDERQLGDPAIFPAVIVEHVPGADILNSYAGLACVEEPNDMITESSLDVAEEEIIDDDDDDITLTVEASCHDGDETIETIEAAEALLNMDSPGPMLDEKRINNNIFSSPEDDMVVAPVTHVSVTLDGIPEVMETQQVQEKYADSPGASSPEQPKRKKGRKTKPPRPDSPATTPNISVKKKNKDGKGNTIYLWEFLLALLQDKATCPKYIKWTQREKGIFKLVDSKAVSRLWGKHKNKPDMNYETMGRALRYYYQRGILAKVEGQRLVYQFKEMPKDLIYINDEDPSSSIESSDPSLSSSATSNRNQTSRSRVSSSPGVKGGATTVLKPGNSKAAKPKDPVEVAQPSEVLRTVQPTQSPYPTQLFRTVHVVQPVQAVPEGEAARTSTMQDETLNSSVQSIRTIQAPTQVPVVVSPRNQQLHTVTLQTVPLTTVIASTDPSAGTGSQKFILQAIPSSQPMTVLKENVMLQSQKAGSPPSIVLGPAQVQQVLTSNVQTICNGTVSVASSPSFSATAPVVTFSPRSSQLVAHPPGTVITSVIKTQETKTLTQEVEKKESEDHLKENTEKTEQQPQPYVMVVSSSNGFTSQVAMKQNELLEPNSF
How it was run: as §1

[6] = target: T5, EHF (Homo sapiens, UniProt Q9NZC4 1-300); conditions: protein: recombinant; tags: N-terminal GST; dsDNA, one strand shown
T5 sequence: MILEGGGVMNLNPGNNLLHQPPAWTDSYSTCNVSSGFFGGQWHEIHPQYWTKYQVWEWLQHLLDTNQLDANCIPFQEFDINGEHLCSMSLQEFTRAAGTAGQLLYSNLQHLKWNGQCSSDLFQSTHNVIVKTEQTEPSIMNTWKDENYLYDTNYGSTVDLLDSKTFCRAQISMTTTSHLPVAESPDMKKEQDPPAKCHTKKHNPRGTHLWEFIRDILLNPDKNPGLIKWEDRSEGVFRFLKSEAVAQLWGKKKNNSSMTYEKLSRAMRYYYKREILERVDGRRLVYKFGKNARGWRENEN
How it was run: as §1

[7] = target: SPI1 (Homo sapiens, UniProt P17947 1-270); conditions: protein: recombinant; tags: N-terminal GST; dsDNA, one strand shown
How it was run: as §1

[8] = target: SPIB (Homo sapiens, UniProt Q01892 1-262); conditions: protein: recombinant; tags: N-terminal GST; dsDNA, one strand shown
Sequence of SPIB (Q01892 whole entry): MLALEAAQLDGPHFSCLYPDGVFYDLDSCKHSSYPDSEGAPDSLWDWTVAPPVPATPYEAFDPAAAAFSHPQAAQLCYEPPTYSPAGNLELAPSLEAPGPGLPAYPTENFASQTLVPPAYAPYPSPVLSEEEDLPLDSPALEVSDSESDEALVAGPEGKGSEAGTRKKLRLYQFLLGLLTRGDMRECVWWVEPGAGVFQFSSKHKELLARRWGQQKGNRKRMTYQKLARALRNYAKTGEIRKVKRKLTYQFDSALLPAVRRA
How it was run: as §1

[9] = target: T6, ELK3 (Homo sapiens, UniProt P41970 1-407); conditions: protein: recombinant; tags: N-terminal GST; dsDNA, one strand shown
T6 sequence: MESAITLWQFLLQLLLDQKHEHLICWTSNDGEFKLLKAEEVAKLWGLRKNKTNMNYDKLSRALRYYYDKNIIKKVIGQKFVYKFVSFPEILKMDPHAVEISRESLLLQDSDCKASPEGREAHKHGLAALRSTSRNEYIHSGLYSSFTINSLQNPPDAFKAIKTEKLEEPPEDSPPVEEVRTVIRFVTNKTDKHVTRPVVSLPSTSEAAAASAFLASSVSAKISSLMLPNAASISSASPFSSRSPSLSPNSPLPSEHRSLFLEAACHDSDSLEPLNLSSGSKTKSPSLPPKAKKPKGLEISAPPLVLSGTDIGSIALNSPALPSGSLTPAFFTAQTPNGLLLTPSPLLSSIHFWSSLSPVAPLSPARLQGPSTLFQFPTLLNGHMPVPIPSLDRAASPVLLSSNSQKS
How it was run: as §1

[10] = target: T7, FEV (Homo sapiens, UniProt Q99581 1-238); conditions: protein: recombinant; tags: N-terminal GST; dsDNA, one strand shown
T7 sequence: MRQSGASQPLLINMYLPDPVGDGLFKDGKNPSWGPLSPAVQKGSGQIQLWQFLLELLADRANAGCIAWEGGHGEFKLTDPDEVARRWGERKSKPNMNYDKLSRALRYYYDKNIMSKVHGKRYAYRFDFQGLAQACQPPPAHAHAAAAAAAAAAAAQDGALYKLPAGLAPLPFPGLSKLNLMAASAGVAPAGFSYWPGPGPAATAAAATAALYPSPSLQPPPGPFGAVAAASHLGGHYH
How it was run: as §1

[11] = target: ETV5 (Homo sapiens, UniProt P41161 1-510); conditions: protein: recombinant; tags: N-terminal GST; dsDNA, one strand shown
Sequence of ETV5 (P41161 whole entry): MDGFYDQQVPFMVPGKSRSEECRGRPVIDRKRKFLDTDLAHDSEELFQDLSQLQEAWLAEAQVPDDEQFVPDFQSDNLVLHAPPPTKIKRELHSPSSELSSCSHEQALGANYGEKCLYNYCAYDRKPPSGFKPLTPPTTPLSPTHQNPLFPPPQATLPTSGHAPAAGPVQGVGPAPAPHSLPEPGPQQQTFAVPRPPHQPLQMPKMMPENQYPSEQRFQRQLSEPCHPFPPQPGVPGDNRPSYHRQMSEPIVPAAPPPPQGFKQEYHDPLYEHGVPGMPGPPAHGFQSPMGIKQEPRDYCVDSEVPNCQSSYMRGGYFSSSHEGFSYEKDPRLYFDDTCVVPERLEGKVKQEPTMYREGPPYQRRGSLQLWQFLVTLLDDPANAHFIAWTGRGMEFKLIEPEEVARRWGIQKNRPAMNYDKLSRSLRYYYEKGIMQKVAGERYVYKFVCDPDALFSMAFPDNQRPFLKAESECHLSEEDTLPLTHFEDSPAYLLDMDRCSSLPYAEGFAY
How it was run: as §1

[12] = target: HSF1 (Homo sapiens, UniProt Q00613 1-529); conditions: protein: recombinant; tags: N-terminal GST; chain copies: 3; dsDNA, one strand shown
Sequence of HSF1 (Q00613 whole entry): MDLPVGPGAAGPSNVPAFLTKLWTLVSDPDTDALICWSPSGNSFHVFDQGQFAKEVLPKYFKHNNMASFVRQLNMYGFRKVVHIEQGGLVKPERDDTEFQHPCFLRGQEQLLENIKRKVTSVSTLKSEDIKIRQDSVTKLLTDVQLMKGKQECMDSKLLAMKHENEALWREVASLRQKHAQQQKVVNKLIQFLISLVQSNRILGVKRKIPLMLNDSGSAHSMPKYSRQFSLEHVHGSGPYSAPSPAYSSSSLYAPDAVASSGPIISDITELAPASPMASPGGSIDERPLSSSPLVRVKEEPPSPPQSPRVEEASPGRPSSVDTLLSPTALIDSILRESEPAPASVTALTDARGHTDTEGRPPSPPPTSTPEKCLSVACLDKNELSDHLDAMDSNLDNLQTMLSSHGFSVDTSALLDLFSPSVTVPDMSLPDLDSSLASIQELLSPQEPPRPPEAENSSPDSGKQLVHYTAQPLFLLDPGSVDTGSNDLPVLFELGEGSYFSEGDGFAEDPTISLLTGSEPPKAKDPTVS
How it was run: as §1

[13] = target: T8, SPIC (Homo sapiens, UniProt Q8N5J4 1-248); conditions: protein: recombinant; tags: N-terminal GST; dsDNA, one strand shown
T8 sequence: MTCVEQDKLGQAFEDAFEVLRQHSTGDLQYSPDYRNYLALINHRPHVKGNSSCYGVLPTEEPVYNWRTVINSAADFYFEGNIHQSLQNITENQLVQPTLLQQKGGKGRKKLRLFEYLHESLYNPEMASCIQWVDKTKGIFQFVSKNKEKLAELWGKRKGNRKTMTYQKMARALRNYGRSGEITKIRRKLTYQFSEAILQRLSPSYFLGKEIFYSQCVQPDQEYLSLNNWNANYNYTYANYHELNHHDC
How it was run: as §1

[14] = target: ELF4 (Homo sapiens, UniProt Q99607 1-663); conditions: protein: recombinant; tags: N-terminal GST; dsDNA, one strand shown
Sequence of ELF4 (Q99607 whole entry): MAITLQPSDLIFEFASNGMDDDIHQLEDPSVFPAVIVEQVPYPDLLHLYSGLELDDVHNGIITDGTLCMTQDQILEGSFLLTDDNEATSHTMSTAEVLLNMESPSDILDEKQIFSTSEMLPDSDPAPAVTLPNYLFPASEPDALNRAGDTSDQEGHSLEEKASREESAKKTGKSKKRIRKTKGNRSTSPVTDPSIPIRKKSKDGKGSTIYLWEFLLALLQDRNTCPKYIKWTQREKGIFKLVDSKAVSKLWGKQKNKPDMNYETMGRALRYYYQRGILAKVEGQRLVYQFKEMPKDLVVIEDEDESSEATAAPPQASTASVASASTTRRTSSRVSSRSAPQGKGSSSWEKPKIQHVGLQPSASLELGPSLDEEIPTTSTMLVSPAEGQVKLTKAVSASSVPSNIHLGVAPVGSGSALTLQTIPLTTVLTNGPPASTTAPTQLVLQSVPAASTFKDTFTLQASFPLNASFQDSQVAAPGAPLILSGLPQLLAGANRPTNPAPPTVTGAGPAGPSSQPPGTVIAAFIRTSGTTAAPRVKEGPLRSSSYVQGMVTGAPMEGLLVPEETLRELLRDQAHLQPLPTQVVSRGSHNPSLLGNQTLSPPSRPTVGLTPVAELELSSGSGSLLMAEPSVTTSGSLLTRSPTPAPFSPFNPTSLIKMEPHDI
How it was run: as §1

[15] = target: T9, ELK4 (Homo sapiens, UniProt P28324-2 1-405); conditions: protein: recombinant; tags: N-terminal GST; dsDNA, one strand shown
T9 sequence: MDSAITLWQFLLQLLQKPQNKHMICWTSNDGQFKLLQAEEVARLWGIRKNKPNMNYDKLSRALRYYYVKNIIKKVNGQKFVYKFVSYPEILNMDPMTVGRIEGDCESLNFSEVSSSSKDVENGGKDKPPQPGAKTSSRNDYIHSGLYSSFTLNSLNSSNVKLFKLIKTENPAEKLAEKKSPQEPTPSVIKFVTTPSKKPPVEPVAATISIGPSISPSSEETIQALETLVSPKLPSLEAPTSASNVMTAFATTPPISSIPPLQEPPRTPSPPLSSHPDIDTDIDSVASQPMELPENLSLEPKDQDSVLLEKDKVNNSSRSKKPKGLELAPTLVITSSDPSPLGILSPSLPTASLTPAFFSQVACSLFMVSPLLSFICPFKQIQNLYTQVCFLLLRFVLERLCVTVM
How it was run: as §1

[16] = target: T10, ETV2 (Homo sapiens, UniProt O00321 1-342); conditions: protein: recombinant; tags: N-terminal GST; dsDNA, one strand shown
T10 sequence: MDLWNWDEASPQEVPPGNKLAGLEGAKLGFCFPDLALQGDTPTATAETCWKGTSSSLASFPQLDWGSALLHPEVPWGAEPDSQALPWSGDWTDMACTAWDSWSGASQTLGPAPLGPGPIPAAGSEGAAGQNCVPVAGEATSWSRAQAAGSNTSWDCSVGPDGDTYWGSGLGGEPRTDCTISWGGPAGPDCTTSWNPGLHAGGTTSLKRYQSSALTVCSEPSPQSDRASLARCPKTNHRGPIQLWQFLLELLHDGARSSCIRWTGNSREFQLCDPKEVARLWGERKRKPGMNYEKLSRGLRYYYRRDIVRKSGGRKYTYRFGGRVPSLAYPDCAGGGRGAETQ
How it was run: as §1

[17] = target: T11, ELF3 (Homo sapiens, UniProt P78545 1-371); conditions: protein: recombinant; tags: N-terminal GST; dsDNA, one strand shown
T11 sequence: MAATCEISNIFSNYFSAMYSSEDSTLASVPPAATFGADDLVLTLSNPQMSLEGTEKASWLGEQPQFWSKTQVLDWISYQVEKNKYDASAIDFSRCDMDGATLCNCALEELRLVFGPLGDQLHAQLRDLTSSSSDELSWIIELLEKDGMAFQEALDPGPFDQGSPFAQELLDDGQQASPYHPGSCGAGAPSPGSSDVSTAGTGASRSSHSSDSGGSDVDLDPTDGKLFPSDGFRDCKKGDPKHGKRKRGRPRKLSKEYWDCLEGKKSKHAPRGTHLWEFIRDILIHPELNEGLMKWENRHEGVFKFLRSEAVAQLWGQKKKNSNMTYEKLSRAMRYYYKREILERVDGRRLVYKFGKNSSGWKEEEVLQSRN
How it was run: as §1

[18] = target: CRX (Homo sapiens, UniProt O43186 1-299); conditions: protein: recombinant; tags: N-terminal GST; dsDNA, one strand shown
Sequence of CRX (O43186 whole entry): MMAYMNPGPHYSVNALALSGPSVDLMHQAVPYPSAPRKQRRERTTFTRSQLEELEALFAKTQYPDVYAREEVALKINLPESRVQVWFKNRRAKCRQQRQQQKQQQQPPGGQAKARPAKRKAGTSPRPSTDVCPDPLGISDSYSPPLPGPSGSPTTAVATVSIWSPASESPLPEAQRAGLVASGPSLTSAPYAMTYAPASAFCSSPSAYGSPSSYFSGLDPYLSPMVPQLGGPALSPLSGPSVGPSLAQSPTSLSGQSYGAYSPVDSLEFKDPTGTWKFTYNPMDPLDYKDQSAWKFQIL
How it was run: as §1

[19] = target: ETV1 (Homo sapiens, UniProt P50549 1-477); conditions: protein: recombinant; tags: N-terminal GST; dsDNA, one strand shown
Sequence of ETV1 (P50549 whole entry): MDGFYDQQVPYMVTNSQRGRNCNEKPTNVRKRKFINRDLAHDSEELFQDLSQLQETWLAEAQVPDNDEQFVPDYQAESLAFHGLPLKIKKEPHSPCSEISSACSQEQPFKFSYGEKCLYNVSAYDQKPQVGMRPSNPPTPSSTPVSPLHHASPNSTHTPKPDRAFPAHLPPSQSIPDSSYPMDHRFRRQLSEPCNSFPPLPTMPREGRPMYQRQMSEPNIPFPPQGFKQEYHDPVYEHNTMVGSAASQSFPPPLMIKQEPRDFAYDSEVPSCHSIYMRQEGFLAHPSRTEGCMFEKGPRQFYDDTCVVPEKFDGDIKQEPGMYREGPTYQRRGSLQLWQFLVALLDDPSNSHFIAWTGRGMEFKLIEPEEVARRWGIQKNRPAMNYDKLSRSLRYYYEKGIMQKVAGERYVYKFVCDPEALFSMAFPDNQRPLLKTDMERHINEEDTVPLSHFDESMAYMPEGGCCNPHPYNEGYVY
How it was run: as §1

AATTCC
binding signal [1]: 1.95 fold enrichment (6-mer frequency, TF over GST control) | binding signal [2]: 1.93 fold enrichment (6-mer frequency, TF over GST control) | binding signal [3]: 1.81 fold enrichment (6-mer frequency, TF over GST control) | binding signal [4]: 1.96 fold enrichment (6-mer frequency, TF over GST control) | binding signal [5]: 1.86 fold enrichment (6-mer frequency, TF over GST control) | binding signal [6]: 2.05 fold enrichment (6-mer frequency, TF over GST control) | binding signal [7]: 1.89 fold enrichment (6-mer frequency, TF over GST control) | binding signal [8]: 2.02 fold enrichment (6-mer frequency, TF over GST control) | binding signal [9]: 1.94 fold enrichment (6-mer frequency, TF over GST control) | binding signal [10]: 2.05 fold enrichment (6-mer frequency, TF over GST control) | binding signal [11]: 2.1 fold enrichment (6-mer frequency, TF over GST control) | binding signal [12]: 2.07 fold enrichment (6-mer frequency, TF over GST control) | binding signal [13]: 1.93 fold enrichment (6-mer frequency, TF over GST control) | binding signal [14]: 1.92 fold enrichment (6-mer frequency, TF over GST control) | binding signal [15]: 1.55 fold enrichment (6-mer frequency, TF over GST control) | binding signal [16]: 2.11 fold enrichment (6-mer frequency, TF over GST control) | binding signal [17]: 1.7 fold enrichment (6-mer frequency, TF over GST control) | binding signal [18]: 2.04 fold enrichment (6-mer frequency, TF over GST control) | binding signal [19]: 1.95 fold enrichment (6-mer frequency, TF over GST control)
